# The entries come from a sample that favours hits as a whole.
# Pf Dd2 inh – qHTS Primary assay for Inhibitors of Plasmodium falciparum Dd2 growth in vitro | P. falciparum Dd2 growth, SYBR Green, 72 h | Potency, µM (highest dose often 28.9 µM), most hits filed as inhibitors | hit rate 4.3% among 120,000; active = well fitted inhibition curve with a large enough effect; note: nearly all actives have a fitted effect of over 65% in size
#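 Infected erythrocytes (Dd2, 0.3% parasitemia, 2.5% hematocrit final) are added to compound in RPMI-1640/Albumax II medium, grown 72 h at 37C in low oxygen, then lysed with saponin/Triton-X containing SYBR Green and read by fluorescence.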
# Numbers stand for hits; 0 = inactive; [ ] = dose if it differs, or a comment.
SMILES,Pf Dd2 inh
COc1cc2c(cc1OC)C(CNC(=O)Cc1ccccc1)N(C(=O)NC(C)C)CC2 (stereo not given),0
CCc1nc2c(c(-c3ccc(O)cc3)n1)CCN(Cc1ccccc1C(F)(F)F)CC2,1.78µM
CC[C@H]1CN(S(=O)(=O)c2ccccc2)CC[C@H]1CC(=O)NCc1cccnc1,0
COc1cc(OC)cc(C(=O)NC2CCN(c3cc(-c4ccccc4)[nH]n3)CC2)c1,0
CCc1ccc(NC(=O)Cn2c(C)ccc(NS(=O)(=O)c3ccccc3)c2=O)cc1,0
Cc1nc2c(c(NCCc3nc(C)c(Cl)s3)n1)CCNCC2,0
Cc1ccc(NC(=O)c2cc3c(N4CCCC4)nc(C)cn3n2)cc1,0
C#CCNC(=O)C1CN(c2ccc(F)cc2)C(=O)N1 (stereo not given),0
CCCNC(=O)N1CCC(c2nc(CCOCC3CCOCC3)no2)C1 (stereo not given),0
COc1cccc(NC(=O)C2N(C(C)C)C(=O)C23CCCCC3)c1 (stereo not given),0
CS(=O)(=O)N(C1CC1)C1CCOC2(CCN(C(=O)CCC3CCCC3)CC2)C1 (stereo not given),0
CC(=O)N1CCc2c(sc3c2c(=O)n(-c2cc(Cl)ccc2C)c(=O)n3Cc2ccccc2F)C1,10µM
COCCn1ccnc1C1CCN(C(=O)c2ccc3n[nH]nc3c2)CC1,0
O=[S+]([O-])(c1cccs1)N1CCc2nc(C3CC3)nc(-c3ccc(Cl)cc3)c2CC1,4µM
COCCNC(=O)C[C@@H]1C[C@@H](C(C)C)[C@H](CNC(=O)C2CC2)C=C1C,8.91µM
O=C(NC1C[C@H]2CC[C@@H](C1)N2C(=O)Cc1ccc(Br)cc1)c1ccncc1 (stereo not given in full),0
O=C(NC1CC1)[C@H]1CN2CCC1C[C@@H]2Cn1cc(C2(O)CCCCC2)nn1 (stereo not given in full),0
COc1ccc(-c2cc(N3CCC(NC(=O)c4ccc(F)cc4F)CC3)n[nH]2)cc1,1.3µM
Cc1cccc(C)c1-n1ncc(C(=O)O)c1C1CCN(C(=O)OC(C)(C)C)CC1,0
CN(CC1CCOCC1)C(=O)Nc1cc(F)ccc1F,0
CN1c2cc(C(=O)Nc3ccc(F)cc3)ccc2C(=O)N2CCCCCC21 (stereo not given),0
COc1ccc(C(=O)N2CCN(C(=O)c3nnn4c3COC(c3ccc(F)cc3)C4)CC2)cc1 (stereo not given),0
CCCN1CCC2(CCN(C(=O)c3ccc(C)cc3)CC2)Oc2ccccc21,0
COC(=O)N1CCc2nc(-c3ccc(OC)cc3)nc(-c3ccccc3)c2C1,0
COCCN1CCN(C[C@@H]2C=C(C)[C@H](Cc3nnc(COc4ccc(F)cc4)o3)C[C@H]2C(C)C)CC1,5µM
SMILES,Pf Dd2 inh
COc1ccc(-c2cc(N3CCC(NC(=O)c4ccc(Br)cc4)C3)n[nH]2)cc1 (stereo not given),0
O=C(NCc1ccccc1)c1cc2c(s1)CCN(C(=O)c1ccccc1)C2,0
O=C(N[C@@H]1CN(Cc2ccoc2)C[C@H]1CO)c1cccnc1,0
O=C(c1cc(C2CC2)[nH]n1)N1CCC2(CC1)NC(=O)N(c1cccc(F)c1)N2,0
COC(=O)c1ccc(OCC2c3cc(OC)c(OC)cc3CCN2C(=O)c2ccccc2F)cc1 (stereo not given),10µM
Cc1cccc(CN2CCNc3cc(Nc4cccnc4)ncc3C2)c1,5.6µM
COc1ccccc1OC1CCN(Cc2cc3n(n2)CCNC3)CC1,0
O=C(NC1CCN(c2cc(-c3ccc(F)cc3)[nH]n2)CC1)c1cccnc1,0
COc1cc(NC(=O)Cn2c(-c3ccccc3)nc(C)c(CCO)c2=O)cc(OC)c1OC,0
COc1cc(NC(=O)O[C@@H]2CC[C@]3(C)C(CC[C@@H](O)[C@H]3CC(=O)N3CCCC3)[C@]2(C)CO)cc(OC)c1 (stereo not given in full),0
CCOC(=O)c1c(C)oc2ncnc(Nc3ccc(OCC)cc3)c12,0
Cc1ccc(C2Cn3nnc(C(=O)N4CCN(C(=O)Cc5cccc(F)c5)CC4)c3CO2)cc1 (stereo not given),0
Cc1cc(CN2CCCC3(C2)NC(=O)c2ccccc2O3)no1 (stereo not given),0
CCCNC(=O)O[C@@H]1CC[C@]2(C)[C@H](CC[C@@H](O)[C@H]2CC(=O)N2CCCCC2)[C@]1(C)CO,0
COc1ccc(-c2ccc3nc(-c4ccccc4Br)oc3c2)c(OC)c1OC,0
CC(=O)N1CCCN(S(=O)(=O)c2ccccc2)CCC(=O)NCC1,0
COCC(=O)N1c2ccccc2CC1c1noc(C(C)C)n1 (stereo not given),0
COc1ccc(CNC(=O)N2CCCCCNC(=O)[C@@H]3CCCC[C@@H]32)cc1,0
CCCNC(=O)CCc1ccnc(N2CCOCC2)c1,0
Cc1cc(C(=O)N2CCN(c3ccccc3)CC2)c2c(C)nn(-c3cccc(F)c3)c2n1,0
CCN(CC)Cc1cnc2c(C(=O)N3CCC(C(N)=O)CC3)cnn2c1,0
Cc1ccccc1CNC[C@H]1O[C@@H]2C[C@@H](CC(=O)NCc3nccn3C)O[C@@H]2[C@@H]1O,0
Cn1nccc1CN1CCCC2(C1)NC(=O)c1ccccc1O2 (stereo not given),0
COC(=O)[C@@H]1Cc2c([nH]c3ccccc23)[C@H]2C[C@@H](NCCN(C)C)C[C@@H](c3cccc(Cl)c3)N21,2.82µM
CCOC(=O)C1(Cc2ccccc2C(F)(F)F)CCN(Cc2ccccn2)CC1,6.31µM
SMILES,Pf Dd2 inh
COc1ccc(Cl)cc1NC(=O)Cn1ccn2nc(-c3ccc(F)cc3)c(CO)c2c1=O,0
NCCCC(=O)N1CCC2(CC1)CC(NC(=O)CN)c1ccccc12 (stereo not given),0
CCOc1cc(-c2c(-c3ccccc3)ncn2CCNC(C)=O)ccc1OC,0
CC(C)c1nc2c(c(-c3ccc(O)cc3)n1)CN(Cc1ccccc1)CC2,0
COc1ccc(Cl)cc1S(=O)(=O)N1CCC(n2cnnc2C(C)C)CC1,0
CCCC1c2nccn2CCCN1C(=O)c1cc(C)no1 (stereo not given),0
Cc1ccccc1CC(=O)N1CCC2(CC1)NC(=O)N(c1ccc(F)cc1)N2,0
CC(Cc1cnccn1)Nc1ccc(-c2nc(-c3cccc(Cl)c3)no2)cn1 (stereo not given),0
COC(=O)[C@@H]1Cc2c([nH]c3ccccc23)[C@H]2C[C@H](NCc3cccs3)C[C@@H](c3ccccc3)N21,7.9µM
Cc1ccc(S(=O)(=O)N2CCN(C3CCN(Cc4cccnc4)C3=O)CC2)cc1C (stereo not given),0
Cn1ccnc1C(=O)N1CC(F)(F)C[C@H]1c1nc(C2CC2)no1,0
COC[C@H]1CCCN1Cc1cn(Cc2ccccc2)nc1-c1cc2ccccc2o1,7.94µM
CCCCN1CCc2nc(N3CCN(C)CC3)ncc2C1,0
COCCC1(CO)CCCN(C(=O)c2ccc3c(c2)OCC(=O)N3)C1 (stereo not given),0
CN1CCCCCC(O)c2cc(C(=O)Nc3cccc(OC(F)(F)F)c3)ccc21 (stereo not given),14µM
O=C(Cn1nnnc1CN1CCOCC1)N1CCN(c2ccc(Cl)cc2)CC1,0
Cc1cccc(Cn2c(SCc3ccc(C(=O)NC4CCCC4)cc3)nc3cccnc32)c1,0
COc1cccc(N2C(=O)NC(=NC3CCCCC3)C23CCCN(Cc2ccc(N(C)C)cc2)C3)c1 (stereo not given),11.2µM
Cc1nc(-c2ccc(OC3CCN(C(=O)NC4CCCCC4)C3)cc2)no1 (stereo not given),0[5.79 µM]
O=c1cc(-c2ccccc2)c2cc(Cl)c3c(c2o1)CN(Cc1ccccc1)CO3,13µM
Cc1cnc(CCNC(=O)c2ccnn2C)n1C1CC1,0
COCc1nc(CCNC(=O)NC2CCCCC2)no1,0

# Screens deposited in PubChem BioAssay by National Center for Advancing Translational Sciences (NCATS).
